# Compounds without any hit were thinned out: in the full panel of roughly 83,000, 20% have a hit.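 Compound tested at a single concentration for 48 hours in 96-well plates; a percent growth value below 10 was scored as active.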 The source made the active and inactive calls.
# Tested on: HOP-92 NSCLC
# Assay: NCI-60 one-dose screen, 48 h (100 = growth as untreated, 0 = no growth, -100 = all killed)
# Conditions: 10 µM unless noted
row,SMILES,growth
1,CC[C@H](C)[C@H](NC(=O)c1ccccn1)C(=O)N(C)[C@H](C[C@@H](OC(C)=O)c1nc(C(=O)N[C@@H](Cc2ccccc2)C[C@H](C)C(=O)OC)cs1)C(C)C,91.9% (inactive)
2,O=[N+]([O-])c1cnc[nH]1,93.7% (inactive)
3,CC(=O)O[C@H]1CC[C@]2(C)[C@H]3CC[C@]4(C)[C@@H](OC(C)=O)CC[C@H]4[C@@H]3[C@@H](C)[C@]2(O)C1,108% (inactive)
4,CCN(CC)CCOC(=O)C(OC(C)C)(c1ccccc1)c1ccccc1,80.1% (inactive)
5,O=C1NC(=O)C(=Cc2cccn2CCCCCn2c3ccccc3c(=O)c3ccccc32)C(=O)N1,90.4% (inactive)
6,COc1ccc(Nc2ccc([N+](=O)[O-])cc2[N+](=O)[O-])cc1CN(CCCl)CCCl,39.2% (inactive)
7,CCCC[C@H](NC(=O)[C@H]1CCCCN1C)C(=O)N(C)[C@H](C[C@@H](OC(C)=O)c1nc(C(=O)N[C@@H](Cc2ccccc2)C[C@H](C)C(=O)OCC)cs1)C(C)C,18.1% (inactive)
8,Nc1c(F)cc(-c2nc3cc(F)ccc3[se]2)cc1F,74.8% (inactive)
9,COC(=O)[C@H](Cc1ccccc1)NC(=O)c1csc([C@@H](C[C@H](C(C)C)N(C)C(=O)[C@@H](NC(=O)[C@H]2CCCCN2C)C2CC2)OC(C)=O)n1,-3.94% (active)
10,COC(=O)[C@@H](C)C[C@H](Cc1ccccc1)NC(=O)c1nc([C@@H](C[C@H](C(C)C)N(C)C(=O)[C@@H](NC(=O)[C@H]2CC(=O)CCN2C)C(C)C)OC(C)=O)sc1C(C)C,34.8% (inactive)
